Results taken from PubChem BioAssay (EPA / NIEHS).
Inconclusive results are not listed. A structure can be active in one record and inactive in another. Active and inactive are the calls of the source. The calls were made as follows, unless noted: active = hit-call score of the fitted dose curve at least 0.9, where 1 is the maximum; inactive = score below 0.9.

Tests used:
[1] = molecular target: human RAR-related Orphan Receptor gamma (RORg), RORC (gene 6097) (UniProt P51449); test: ATG_RORg_TRANS: Attagene TRANS-FACTORIAL HepG2 Assay for human RAR-related Orphan Receptor gamma (RORg) (AID 2283011; active = hit-call score of the fitted dose curve at least 0.9, where 1 is the maximum)
In short: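 Transient MRTU transfection of HepG2 (TRANS format, exogenous NR-Gal4 chimera). 24 h dosing. Total RNA → oligo(dT) RT → PCR → 6-FAM labelling → HpaI cut → CE. Gain vs DMSO.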

[2] = read-out: E-selectin (Homo sapiens) (UniProt P16581); test: BSK_3C_Eselectin: BioMAP Diversity Plus: 3C Assay for Eselectin Biomarker Activity (AID 2283015); conditions: primary human endothelial cells (HUVEC); actives raise or lower the signal;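 also: cell surface E-selectin protein quantified by ELISA 24 h after dosing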
In short: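 HUVEC, 3C stimulation; compound exposure 24 h; E-selectin by ELISA; gain- or loss-of-signal fitted bidirectionally vs DMSO baseline.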

[3] = read-out: Interleukin-1 alpha (IL1a), IL1A (gene 3552); test: BSK_BE3C_IL1a: BioMAP Diversity Plus: BE3C Assay for Interleukin-1 alpha (IL1a) Biomarker Activity (AID 2283016); conditions: primary human bronchial epithelial cells; actives raise or lower the signal
In short: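 BE3C primary human bronchial epithelium; cpd 24 h; IL-1a by ELISA; bidirectional fit vs DMSO; parallel SRB (0.1% SRB, 10% TCA fix, 560 nm) for cytotoxicity.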

[4] = read-out: Monocyte Chemoattractant Protein-1 (MCP1), CCL2 (gene 6347); test: BSK_3C_MCP1: BioMAP Diversity Plus: 3C Assay for Monocyte Chemoattractant Protein-1 (MCP1) Biomarker Activity (AID 2283017); conditions: primary human endothelial cells (HUVEC); actives raise or lower the signal
In short: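 HUVEC, 3C system; 24 h chemical exposure; MCP-1 by ELISA; bidirectional curve fit vs DMSO baseline.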

[5] = read-out: Monocyte Chemoattractant Protein-1 (MCP1), CCL2 (gene 6347); test: BSK_4H_MCP1: BioMAP Diversity Plus: 4H Assay for Monocyte Chemoattractant Protein-1 (MCP1) Biomarker Activity (AID 2283018); conditions: primary human endothelial cells (HUVEC); actives raise or lower the signal
In short: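 ELISA read-out of MCP-1 from human vascular endothelial primary cells taken at 24 hours after compound exposure. Activity was fitted in both directions relative to DMSO, which served as negative control.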

[6] = read-out: Human Leukocyte Antigen - DR isotype (HLADR), HLA-DRA (gene 3122); test: BSK_3C_HLADR: BioMAP Diversity Plus: 3C Assay for Human Leukocyte Antigen - DR isotype (HLADR) Biomarker Activity (AID 2283019); conditions: primary human endothelial cells (HUVEC); actives raise or lower the signal
In short: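 HUVEC, 3C stimulation, 24 h post-dose; HLA-DR by ELISA; bidirectional curve fit vs DMSO baseline; gain or loss of signal scored.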

[7] = read-out: Interleukin-8 (IL8), CXCL8 (gene 3576); test: BSK_3C_IL8: BioMAP Diversity Plus: 3C Assay for Interleukin-8 (IL8) Biomarker Activity (AID 2283020); conditions: primary human endothelial cells (HUVEC); actives raise or lower the signal
In short: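 ELISA read-out of IL-8 from human umbilical vein endothelium, measured 24 h after chemical dosing. Activity is expressed relative to DMSO negative control, with both increases and decreases fitted.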

[8] = read-out: Monokine induced gamma interferon (MIG), CXCL9 (gene 4283); test: BSK_3C_MIG: BioMAP Diversity Plus: 3C Assay for Monokine induced gamma interferon (MIG) Biomarker Activity (AID 2283021); conditions: primary human endothelial cells (HUVEC); actives raise or lower the signal
In short: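 Read-out is ELISA detection of MIG on human umbilical vein endothelial cells, taken 24 h after dosing. Gain or loss of signal was scored relative to DMSO controls using bidirectional curve fitting.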

[9] = molecular target: human Vitamin D Receptor (VDR), VDR (gene 7421) (UniProt P11473); test: ATG_VDR_TRANS: Attagene TRANS-FACTORIAL HepG2 Assay for human Vitamin D Receptor (VDR) (AID 2283022; active = hit-call score of the fitted dose curve at least 0.9, where 1 is the maximum)
In short: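 RT-PCR/capillary electrophoresis read-out of reporter mRNA induction in transiently transfected HepG2; 24 h dosing; chimeric NR-Gal4 (TRANS format); gain-of-signal fit against DMSO baseline.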

[10] = BSK_3C_SRB: Viability Assessment in the BioMAP Diversity Plus: 3C Assay (AID 2283023); conditions: primary human endothelial cells (HUVEC);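 also: fitted both ways against DMSO so a hit may be signal rise or drop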
In short: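 HUVEC, 24 h post-dose; 10% TCA fix, 0.1% SRB stain, A560 nm. Bidirectional curve fit vs DMSO negative control.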

[11] = read-out: Matrix Metallopeptidase 1 (MMP1), MMP1 (gene 4312); test: BSK_BE3C_MMP1: BioMAP Diversity Plus: BE3C Assay for Matrix Metallopeptidase 1 (MMP1) Biomarker Activity (AID 2283024); conditions: primary human bronchial epithelial cells; actives raise or lower the signal
In short: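 Human bronchial epithelial cells (BE3C system) exposed to compound for 24 h; MMP1 then quantified by ELISA. Activity was fitted in both directions relative to DMSO.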

[12] = BSK_3C_Vis: BioMAP Diversity Plus: 3C Assay for Morphology Visualization (AID 2283025); conditions: primary human endothelial cells (HUVEC);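 also: fitted both ways so gain or loss versus DMSO counts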;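 as to AC50: light microscopy image of cell morphology used as background control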
In short: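 Chemicals were added to primary human umbilical vein endothelium, cells were incubated 24 h, and morphology was then visualized by light microscopy. Gain or loss of signal was fitted bidirectionally relative to DMSO.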

[13] = read-out: Pselectin, SELP (gene 6403); test: BSK_4H_Pselectin: BioMAP Diversity Plus: 4H Assay for Pselectin Biomarker Activity (AID 2283026); conditions: primary human endothelial cells (HUVEC); actives raise or lower the signal
In short: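 ELISA read-out of P-selectin on human umbilical vein endothelium after 24 h of dosing. Values derive from bidirectional fitting relative to DMSO. Parallel SRB protein staining flagged overt cytotoxicity.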

[14] = BSK_4H_SRB: Viability Assessment in the BioMAP Diversity Plus: 4H Assay (AID 2283027); conditions: primary human endothelial cells (HUVEC);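 also: cells exposed to compound for 24 h before staining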;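 as to AC50: curves fitted both ways versus DMSO so AC50 may be loss or gain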
In short: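 Human umbilical vein endothelial cells were dosed with chemical and, after 24 h, fixed with 10% TCA, stained with 0.1% sulforhodamine B, and read at 560 nm to give total protein as a cytotoxicity measure. Bidirectional fitting relative to DMSO control.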

[15] = BSK_BE3C_SRB: Viability Assessment in the BioMAP Diversity Plus: BE3C Assay (AID 2283028); conditions: primary human bronchial epithelial cells;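 as to AC50: fitted both ways so AC50 may mark signal gain or loss versus DMSO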
In short: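 Primary human bronchial epithelium; chemical dosing, 24 h; 10% TCA fix, 0.1% SRB stain, A560; bidirectional fit vs DMSO baseline.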

[16] = read-out: Thrombomodulin, THBD (gene 7056); test: BSK_3C_Thrombomodulin: BioMAP Diversity Plus: 3C Assay for Thrombomodulin Biomarker Activity (AID 2283029); conditions: primary human endothelial cells (HUVEC); actives raise or lower the signal
In short: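 Read-out is ELISA of thrombomodulin on human umbilical vein endothelium 24 h after chemical dosing. Gain or loss of signal is scored relative to DMSO. Overt cytotoxicity is checked in parallel cultures by sulforhodamine B staining.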

[17] = read-out: Urokinase-type plasminogen activator receptor (uPAR), PLAUR (gene 5329); test: BSK_4H_uPAR: BioMAP Diversity Plus: 4H Assay for Urokinase-type plasminogen activator receptor (uPAR) Biomarker Activity (AID 2283030); conditions: primary human endothelial cells (HUVEC); actives raise or lower the signal
In short: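 HUVEC, 24 h post-dose; uPAR by ELISA; bidirectional fit vs DMSO baseline.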

[18] = molecular target: Retinoic acid receptor RXR-alpha (Homo sapiens) (UniProt P19793); test: ATG_RXRa_TRANS: Attagene TRANS-FACTORIAL HepG2 Assay for human Retinoid X Receptor alpha (RXRa) (AID 2283012; active = hit-call score of the fitted dose curve at least 0.9, where 1 is the maximum)
In short: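 Transient transfection of human HepG2 with multiple GAL4-UAS reporter constructs; 24 h compound exposure; total RNA isolated, reverse-transcribed, PCR-amplified, 6-FAM labelled, HpaI-cut, resolved by capillary electrophoresis. Positive-direction fit versus DMSO.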

[19] = molecular target: human Retinoid X Receptor beta (RXRb), RXRB (gene 6257) (UniProt P28702); test: ATG_RXRb_TRANS: Attagene TRANS-FACTORIAL HepG2 Assay for human Retinoid X Receptor beta (RXRb) (AID 2283013; active = hit-call score of the fitted dose curve at least 0.9, where 1 is the maximum)
In short: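 Transfect HepG2 with GAL4-UAS multi-reporter constructs (chimeric NR-Gal4, TRANS format); dose compound 24 h; isolate RNA, RT-PCR, FAM primer extension, HpaI digest; quantify by capillary electrophoresis; positive direction vs DMSO.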

[20] = molecular target: human Thyroid Receptor alpha (THRa1), THRA (gene 7067) (UniProt P10827); test: ATG_THRa1_TRANS: Attagene TRANS-FACTORIAL HepG2 Assay for human Thyroid Receptor alpha (THRa1) (AID 2283014; active = hit-call score of the fitted dose curve at least 0.9, where 1 is the maximum)
In short: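 Transient HepG2 transfection, NR-Gal4 chimera driving GAL4-UAS reporters; 24 h compound exposure; total RNA, oligo(dT) RT, PCR, fluorescent primer extension, capillary electrophoresis. Upward direction vs DMSO control.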

Measured: AC50

Sequence of E-selectin (Homo sapiens) (P16581 whole entry, looked up): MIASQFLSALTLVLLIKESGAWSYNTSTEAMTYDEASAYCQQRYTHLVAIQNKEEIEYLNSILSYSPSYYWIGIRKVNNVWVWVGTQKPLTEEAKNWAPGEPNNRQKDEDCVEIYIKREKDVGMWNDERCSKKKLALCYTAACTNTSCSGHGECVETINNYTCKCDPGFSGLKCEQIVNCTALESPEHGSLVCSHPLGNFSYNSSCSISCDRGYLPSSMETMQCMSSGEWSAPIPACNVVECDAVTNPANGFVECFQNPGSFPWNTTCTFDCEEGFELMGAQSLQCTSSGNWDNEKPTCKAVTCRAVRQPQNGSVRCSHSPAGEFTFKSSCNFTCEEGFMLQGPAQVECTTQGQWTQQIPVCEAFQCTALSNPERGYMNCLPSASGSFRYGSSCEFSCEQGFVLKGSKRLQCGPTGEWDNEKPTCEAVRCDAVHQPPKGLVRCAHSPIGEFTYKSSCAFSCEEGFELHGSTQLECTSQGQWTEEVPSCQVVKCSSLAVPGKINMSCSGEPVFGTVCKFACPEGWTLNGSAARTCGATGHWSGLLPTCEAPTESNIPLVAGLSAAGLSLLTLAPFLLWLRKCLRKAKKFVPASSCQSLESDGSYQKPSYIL
Sequence of human RAR-related Orphan Receptor gamma (RORg), RORC (gene 6097) (P51449 whole entry, looked up, the tested form may be a part): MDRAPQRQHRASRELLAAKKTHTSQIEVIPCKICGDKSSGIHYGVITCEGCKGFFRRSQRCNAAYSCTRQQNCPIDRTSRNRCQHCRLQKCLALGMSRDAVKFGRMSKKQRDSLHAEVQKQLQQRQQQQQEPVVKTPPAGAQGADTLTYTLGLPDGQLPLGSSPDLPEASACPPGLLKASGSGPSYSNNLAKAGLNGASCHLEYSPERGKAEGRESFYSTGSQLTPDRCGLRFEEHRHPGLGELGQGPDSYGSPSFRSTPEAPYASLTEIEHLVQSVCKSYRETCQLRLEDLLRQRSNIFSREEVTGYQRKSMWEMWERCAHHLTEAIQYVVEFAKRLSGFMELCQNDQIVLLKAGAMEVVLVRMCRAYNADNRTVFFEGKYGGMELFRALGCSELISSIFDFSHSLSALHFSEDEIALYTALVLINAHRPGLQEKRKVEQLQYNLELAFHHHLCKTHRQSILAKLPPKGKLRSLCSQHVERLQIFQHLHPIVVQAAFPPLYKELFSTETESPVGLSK
Sequence of human Vitamin D Receptor (VDR), VDR (gene 7421) (P11473 whole entry, looked up, the tested form may be a part): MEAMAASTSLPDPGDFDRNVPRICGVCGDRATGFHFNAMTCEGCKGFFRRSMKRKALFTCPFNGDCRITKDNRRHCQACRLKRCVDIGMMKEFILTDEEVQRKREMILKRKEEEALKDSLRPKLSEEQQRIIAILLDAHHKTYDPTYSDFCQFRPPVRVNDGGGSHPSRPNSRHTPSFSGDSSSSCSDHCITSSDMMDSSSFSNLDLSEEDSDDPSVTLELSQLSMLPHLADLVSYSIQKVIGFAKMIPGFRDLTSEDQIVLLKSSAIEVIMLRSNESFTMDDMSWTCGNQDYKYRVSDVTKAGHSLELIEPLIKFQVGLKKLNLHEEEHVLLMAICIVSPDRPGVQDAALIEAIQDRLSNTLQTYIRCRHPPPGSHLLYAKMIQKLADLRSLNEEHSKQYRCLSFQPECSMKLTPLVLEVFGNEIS
Sequence of human Thyroid Receptor alpha (THRa1), THRA (gene 7067) (P10827 whole entry, looked up, the tested form may be a part): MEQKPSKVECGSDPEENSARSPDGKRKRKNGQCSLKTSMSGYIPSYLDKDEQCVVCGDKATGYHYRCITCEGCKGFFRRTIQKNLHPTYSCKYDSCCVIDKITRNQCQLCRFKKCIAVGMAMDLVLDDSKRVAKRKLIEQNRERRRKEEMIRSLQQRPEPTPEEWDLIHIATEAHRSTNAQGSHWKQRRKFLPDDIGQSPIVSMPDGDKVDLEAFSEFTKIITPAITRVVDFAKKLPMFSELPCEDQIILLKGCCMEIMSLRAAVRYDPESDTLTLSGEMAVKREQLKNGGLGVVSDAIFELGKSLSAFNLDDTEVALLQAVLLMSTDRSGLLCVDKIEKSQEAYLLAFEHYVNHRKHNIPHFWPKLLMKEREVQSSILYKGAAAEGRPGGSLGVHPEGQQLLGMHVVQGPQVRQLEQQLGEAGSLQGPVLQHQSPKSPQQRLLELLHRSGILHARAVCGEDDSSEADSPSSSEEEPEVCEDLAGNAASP
Sequence of human Retinoid X Receptor beta (RXRb), RXRB (gene 6257) (P28702 whole entry, looked up, the tested form may be a part): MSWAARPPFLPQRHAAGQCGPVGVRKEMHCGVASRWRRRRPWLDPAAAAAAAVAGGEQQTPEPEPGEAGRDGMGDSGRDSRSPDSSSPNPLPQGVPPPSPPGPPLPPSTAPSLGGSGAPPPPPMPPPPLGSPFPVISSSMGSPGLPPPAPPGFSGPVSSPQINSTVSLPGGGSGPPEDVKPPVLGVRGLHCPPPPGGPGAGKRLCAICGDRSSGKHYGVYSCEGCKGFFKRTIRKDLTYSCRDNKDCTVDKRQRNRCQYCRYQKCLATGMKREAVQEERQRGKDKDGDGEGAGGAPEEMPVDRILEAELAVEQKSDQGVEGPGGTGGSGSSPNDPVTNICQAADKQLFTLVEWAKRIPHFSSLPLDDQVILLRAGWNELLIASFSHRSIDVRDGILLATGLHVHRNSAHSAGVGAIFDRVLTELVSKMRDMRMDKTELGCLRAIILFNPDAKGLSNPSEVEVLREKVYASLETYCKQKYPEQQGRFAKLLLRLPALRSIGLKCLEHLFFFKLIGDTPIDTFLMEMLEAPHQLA
Sequence of Retinoic acid receptor RXR-alpha (Homo sapiens) (P19793 whole entry, looked up, the tested form may be a part): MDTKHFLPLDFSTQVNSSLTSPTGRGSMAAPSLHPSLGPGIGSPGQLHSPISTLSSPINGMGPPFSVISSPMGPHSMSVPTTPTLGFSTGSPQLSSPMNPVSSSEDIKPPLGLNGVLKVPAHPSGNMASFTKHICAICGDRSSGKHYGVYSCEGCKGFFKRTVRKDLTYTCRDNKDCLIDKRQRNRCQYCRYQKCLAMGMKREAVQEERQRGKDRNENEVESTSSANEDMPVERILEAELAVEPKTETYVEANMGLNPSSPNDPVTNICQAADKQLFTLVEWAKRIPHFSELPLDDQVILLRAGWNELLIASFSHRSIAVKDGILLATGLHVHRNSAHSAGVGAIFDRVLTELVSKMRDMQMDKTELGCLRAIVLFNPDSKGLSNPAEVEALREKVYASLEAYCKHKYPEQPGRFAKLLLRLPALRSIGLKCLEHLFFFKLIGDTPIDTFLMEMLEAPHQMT

NC(=O)NN=Cc1ccc([N+](=O)[O-])o1
not listed: [18] | [19] | [20]
inactive: all other assays above

c1ccc2ncccc2c1
not listed: [4] | [8] | [9] | [11] | [19] | [20]
inactive: all other assays above

O=C(O)c1ccc2c(c1)nc(C(=O)NC1CCN(C3CC3)CC1)n2Cc1cc(-c2ccc(Cl)s2)on1
active: [6] 1600 nM | [13] 952 nM | [17] 54.1 nM
not listed: [8] | [9] | [11] | [18] | [19] | [20]
inactive: all other assays above

c1ccc2c(c1)-c1cccc3c1c-2cc1ccccc13
active: [19] 19800 nM | [11] 661 nM
inactive: [18] | [19] | [2] | [3] | [4] | [5] | [6] | [7] | [8] | [9] | [10] | [12] | [13] | [14] | [15] | [16] | [17]

O=S(=O)(O)c1ccc(N=Nc2c(O)ccc3cc(S(=O)(=O)O)ccc23)cc1
not listed: [1] | [4] | [8] | [11]
inactive: all other assays above

CCCCCCCCCCCCCCCCOS(=O)(=O)O
active: [19] 14600 nM | [3] 14700 nM | [15] 16600 nM
not listed: [1] | [4] | [8] | [11]
inactive: all other assays above

COc1cc2c(c(OC)c1OC)-c1ccc(OC)c(=O)cc1[C@@H](NC(C)=O)CC2
active: [6] 1070 nM | [10] 148 nM | [12] 488 nM | [13] 293 nM | [14] 148 nM | [17] 148 nM
not listed: [1] | [4] | [8]
inactive: all other assays above

CCc1cccc(CC)c1N
active: [19] 100000 nM
not listed: [4] | [9] | [11] | [18]
inactive: all other assays above
